PubChem BioAssay AID624484 (NMMLSC, 2012)
Some of the results follow. Activity calls are given as the source filed them.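 How the source made its calls: active means compounds whose half-maximal effective concentration is below 100 µM; inactive means the rest.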

Assay: empty-vector K562 compound effect – cell-based, flow cytometry, cherry pick set 2, counter-screen for ABCB6 inhibitor project, dose response (AID 624484)

Cc1ccc(CS(=O)(=O)c2ncc(Cl)c(C(=O)Nc3nnc(C)s3)n2)cc1
outcome: inactive
